Sampled rows, rich in hits. Any-hit rate of the full collection: about 7.5%.
SMN2 splice enh: enhancers of SMN2 splice variant expression; HEK293 SMN2-luciferase splicing reporter, luminescence, 30-36 h; Potency, µM (highest dose often 46.1 µM), for the others: at the top dose activity change, positive = activation, usual class: activators; hit rate 2.8% among 210,000; AID 1458; further: % of control where 0% means no effect; nearly all actives have a fitted effect of over 55% in size
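HEK293 cells carry an SMN2 […]–luciferase reporter in which exon 7 inclusion puts luciferase in frame. Cells were plated 10-12 h before compound addition, then incubated 30-36 h at 37C. ONE-Glo luminescence was read; sodium butyrate at 4.5 mM final served as control.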
ELG1 genotoxic: genotoxicity induction in ELG1-luciferase HEK293T cells; HEK293T ELG1-luciferase reporter, luminescence, 16 h; Potency, µM (top dose mostly 46 µM), for inactives: top-dose activity change, positive = activation, hits mostly activators; hit rate 1.3% among 330,000; AID 504466; further: % of control where 0% means no effect; nearly all actives have a fitted effect of over 60% in size
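ELG1-luciferase HEK293T cells, 2,000/well; compound pinned in; 16 hr, 37 °C, 5% CO2; ONE-Glo, 30 min RT; luminescence on CCD imager.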
NPC1 prom act: NPC1 promoter activation. Huh7 NPC1 promoter luciferase reporter, 24 h. Potency, µM (highest dose often 9.22 µM), inactives show at the top dose activation, actives largely listed as activators. hit rate 2.4% among 320,000; further: % of control where 0% means no effect; nearly all actives have a fitted effect of over 60% in size
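Huh7 cells stably carrying NPC1 promoter–luciferase, plated in Opti-MEM with 10% FBS for 2 h, were exposed to compound in DMSO for 24 h at 37 °C; luciferase reagent was added for 10 min and luminescence read.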
FLuc counter: counter-screen for miR-21 project: firefly luciferase inhibitors or activators; purified FLuc, Km substrates, luminescence inhibition; hit rate 6.9% among 360,000; P08659; Potency, µM (top dose mostly 57.5 µM), for the others: at the highest dose activity change, negative = inhibition, hits mostly inhibitors;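 further: plate controls were vehicle for no effect and reference inhibitor for full effect; nearly all actives have a fitted effect of over 55% in size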
Target sequence (P08659 whole entry, looked up): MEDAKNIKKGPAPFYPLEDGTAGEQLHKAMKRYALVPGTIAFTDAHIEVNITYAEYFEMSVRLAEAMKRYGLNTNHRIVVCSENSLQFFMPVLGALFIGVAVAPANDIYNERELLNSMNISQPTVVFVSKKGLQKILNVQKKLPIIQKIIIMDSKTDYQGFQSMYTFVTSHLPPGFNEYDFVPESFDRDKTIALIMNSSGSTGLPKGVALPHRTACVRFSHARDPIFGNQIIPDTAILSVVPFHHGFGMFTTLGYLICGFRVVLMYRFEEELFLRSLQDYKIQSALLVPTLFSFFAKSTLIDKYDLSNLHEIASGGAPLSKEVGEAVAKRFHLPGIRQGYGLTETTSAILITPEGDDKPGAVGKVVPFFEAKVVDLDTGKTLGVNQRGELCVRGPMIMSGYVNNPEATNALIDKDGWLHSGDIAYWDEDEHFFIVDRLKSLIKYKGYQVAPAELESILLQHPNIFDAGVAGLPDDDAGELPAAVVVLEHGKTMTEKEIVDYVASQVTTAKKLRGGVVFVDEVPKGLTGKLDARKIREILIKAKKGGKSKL
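Biochemical qHTS of compounds, final roughly 60 µM downward over six points, against 10 nM purified firefly luciferase using Km concentrations of substrates (10 uM D-luciferin, 10 uM ATP) in Tris acetate pH 7.5 buffer; luminescence output.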
Rab9 promoter act: activators of Rab9 promoter; Huh7 Rab9 promoter-luciferase reporter, luminescence, 24 h; Potency, µM (titrated, usually from 9.22 µM), for inactives: top-dose activation, negative = inhibition, actives largely listed as activators; hit rate 2.8% among 320,000; AID 485297; further: % of control where 0% means no effect; nearly all actives have a fitted effect of over 60% in size
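Cells were plated at 1500 per well in reduced-serum medium with 10% FBS and left 2 h. Compound in DMSO was then added for 24 h at 37 °C. Reporter signal was read by luminescence after 10 min with luciferase detection reagent.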
Luc counter: counter-screen: inhibitors of Kinase-Glo firefly luciferase; Q27757; Kinase-Glo luciferase, ATP luminescence, 8 min; Potency, µM (titrated, usually from 38.3 µM), for inactives: at the highest dose activity change, negative = inhibition, hits mostly inhibitors; hit rate 0.28% among 200,000; AID 1379; further: on the % scale 0 is the no-effect control and ±100 the full control effect; nearly all actives have a fitted effect of over 60% in size
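Kinase-Glo luciferase light output from ATP and luciferin was measured with 10 uM ATP, within the enzyme's linear range. Buffer: 50 mM imidazole pH 7.2, 50 mM KCl, 7 mM MgCl2, 0.01% Tween 20, 0.05% BSA; luminescence read after 8 min at ambient temperature.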
* = called active by the depositor; ? = inconclusive; · = no result given; [ ] = another dose, or the depositor's remark. The call rests on the fitted dose curve; in most records, active means well fitted curve in the direction sought with a large enough effect; inconclusive means small, poorly fitted or top-dose-only effect, or another doubt; inactive means no such curve, though single readings can be large; an effect the other way counts as inactive or inconclusive. Potency means the concentration at half of the fitted maximal effect.

SMILES	SMN2 splice enh	ELG1 genotoxic	NPC1 prom act	FLuc counter	Rab9 promoter act	Luc counter
O=c1c2ccccc2ncn1CCCOc1ccccc1[N+](=O)[O-]	·	?	3.98µM*	15.1µM*	3.55µM*	·
COc1ccc(-n2nc(C(=O)NCC(=O)NCc3ccc(F)cc3)c3ccccc3c2=O)cc1	·	-17.7%	0.7%	3.0%	-5.9%	·
O=C(Nc1nnc(SCC(=O)N2CCCCC2)s1)c1cccs1	?	2.3%	1.6%	19µM*	17.1%	-0.8%
O=C(Nc1cccc(-c2nnco2)c1)c1cccs1	·	-1.5%	2.9%	-27.4%	0.3%	·
Cc1ccc(Cl)cc1N1CCN(C(=O)CCCn2c(=O)[nH]c3ccc(Br)cc3c2=O)CC1	-8.6%	·	·	-11.4%	·	·
CCN(CC)c1ccc2cc(C(=O)NCc3ccc(F)cc3)c(=N)oc2c1	·	-11.1%	2.8%	16.9µM*	0.1%	·
Cc1nn(-c2cccc([N+](=O)[O-])c2)c(N)c1-c1ccccc1	12.6µM*	16.6%	?	15.1µM*	2.51µM*	-2.1%
CCOc1ccc(NC(=O)CN(C)C(=O)c2cc(-c3ccc(OC)cc3)nc3ccccc23)cc1OCC	·	-26.6%	-1.4%	13.5µM*	1.8%	·
Cc1ccc(S(=O)(=O)NC(CC(C)C)C(=O)NCC(c2ccco2)N2CCCCC2)cc1 (stereo not given)	·	?	0.1%	19µM*	1.2%	·
COc1ccc(-c2nc3ccccc3c(=O)o2)cc1OC	6.8%	9.8%	10.2%	8.49µM*	16.5%	-5.8%
Cc1cc(C)n(C(N)=NC(=O)c2ccc([N+](=O)[O-])cc2)n1	·	?	2.82µM*	?	2.51µM*	·
O=C(Nc1ccc(NC(=O)c2sc3ccccc3c2Cl)cc1)c1ccco1	-6.9%	23.1µM*	-3.3%	0.0%	-5.2%	1.7%
O=C(NNC(=S)NC1CCCCC1)c1sc2ccccc2c1Cl	-18.2%	-2.8%	4.9%	?	-5.4%	1.6%
C=C(C)CN=c1scc(C)n1/N=C/c1ccco1	-7.7%	3.6%	5.6%	-10.4%	10.6%	0.6%
O=C(N/N=C/c1ccc(Br)o1)c1ccc2c(c1)OCCO2	11.2µM*	?	3.16µM*	6.01µM*	3.16µM*	-6.0%
CC1=C(C(=O)Nc2cccc(C(=O)NCc3ccccc3C)c2)SCCO1	·	-3.8%	-2.4%	-8.3%	0.7%	·
CN1CCN(CC(=O)Nc2c(C#N)cnn2-c2ccccc2)CC1	·	-1.5%	0.2%	3.8%	-3.7%	·
CCCCC[C@H](O)/C=C/[C@@H]1[C@@H](C/C=C\CCCC(=O)O)[C@@H](O)C[C@@H]1O	1.2%	·	·	·	·	3.0%
O=C(Nc1ccc2nc(SCC(=O)N3CCOCC3)sc2c1)c1ccc(F)cc1	·	·	·	21.3µM*	·	·
Cc1cc(NC(=O)COC(=O)c2ccccc2Cl)no1	·	-2.2%	·	·	·	·
CCCCOc1ccc(C(=O)Nc2ccncc2)cc1	-112.4%	13µM*	-18.3%	?	-26.3%	-2.7%
COc1cccc(-c2nc(-c3ccc(NC(=O)c4ccncc4)cc3)no2)c1	-67.2%	0.6%	2.7%	-9.5%	27.9%	-0.3%
N#C/C(=C\c1ccncc1)c1ccccn1	·	-4.3%	-2.8%	-2.7%	5.6%	·
COC(=O)c1ccccc1NC(=O)CCC(=O)N1CC(C)Oc2ccc(C)cc21 (stereo not given)	·	-6.7%	-10.8%	1.4%	-3.3%	·
COc1nc(-c2ccccc2)ccc1-c1noc(C)n1	13.6%	·	·	?	·	-1.3%
SMILES	SMN2 splice enh	ELG1 genotoxic	NPC1 prom act	FLuc counter	Rab9 promoter act	Luc counter
CCc1nnc(NC(=O)CSc2nc(-c3ccccc3)cc(-c3ccc(F)cc3)c2C#N)s1	-15.9%	2.0%	-7.1%	6.4%	-1.6%	-3.2%
COc1cccc(OC)c1OCCCOc1cccc2cccnc12	?	13.0%	?	16.9µM*	3.16µM*	-8.0%
COc1ccc(-n2nc3ccc(N)cc3n2)cc1Cl	·	?	21.0%	1.51µM*	14.1%	·
COc1ccc(NC(=O)CSc2cc(C(=O)c3nccn3C)c3ccccc3n2)cc1	-56.0%	-8.8%	-0.6%	-17.6%	-11.4%	0.9%
Cc1nc(-c2cc(-c3ccc(Cl)cc3)no2)cs1	·	?	1.12µM*	1.2µM*	0.562µM*	·
O=C(CC1C(=O)NCCN1CC1CCCCC1)NCc1cc(F)ccc1F (stereo not given)	·	0.1%	-6.9%	-1.5%	1.2%	-1.0%
CC(/C=C/c1ccc2c(c1)OCO2)=N\NC(=O)c1cccc([N+](=O)[O-])c1	-23.1%	2.8%	1.2%	-8.3%	-6.2%	-3.0%
COc1ccc(/C=N/Nc2cc(N(C)C)nc(N(C)C)n2)cc1	-8.7%	-8.1%	2.7%	15.1µM*	-4.1%	0.9%
Cc1c(Cc2ccccc2)sc(NC(=O)c2ccco2)c1C(N)=O	-14.7%	7.8%	3.7%	7.57µM*	-3.7%	-1.3%
O=C(O)c1cc(-c2ccc3ccccc3c2)nc2ccc(F)cc12	·	1.5%	-0.1%	2.69µM*	-2.6%[1.84 µM]	·
O=C(NC(=S)NNC(=O)c1ccccc1O)c1ccco1	-9.4%	0.6%	4.4%	21.3µM*	0.5%	-3.3%
Cn1ccnc1SCC(=O)c1cccc(Br)c1	13.9%	?	17.7%	15.1µM*	?	-7.9%
S=c1[nH]nc(-c2cc(-c3ccccc3)n[nH]2)n1/N=C/c1ccccc1	·	1.2%	-2.5%	?	1.9%	·
O=C(Nc1nccs1)c1cncc(Br)c1	11.2µM*	7.2%	?	?	3.98µM*	-4.1%
Cc1ccc(NC(=O)NCCOCCn2c(=O)oc3ccccc32)cc1F	1.4%	·	·	-1.0%	·	·
COc1cccc(-c2nc(-c3ccc(NC(=O)c4cccs4)cc3)no2)c1	-16.5%	13.7%	30.0%	13.5µM*	?	0.4%
CCOc1ccc(/C=C/c2nc(C#N)c(N3CCC(C)CC3)o2)cc1	1.6%	·	·	3.8%	·	·
CCNC(=S)NNC(=O)c1cc(CC(C)C)nc2ccccc12	-17.9%	-2.0%	-8.2%	?	4.7%	-0.8%
COc1ccccc1/C=C/C(=O)OCC(=O)Nc1ccc2c(c1)OCCO2	·	1.7%	0.1%	·	-4.9%	·
O=C1CS(=O)(=O)C2(C(=O)Nc3ccccc32)N1c1cccc(Cl)c1 (stereo not given)	·	·	·	-1.3%	·	·
Cc1ccc(NC(=O)COC(=O)C2CC2(Cl)Cl)cc1C (stereo not given)	-8.1%	2.6%	1.4%	8.49µM*	-0.9%	3.0%
CCCCOc1ccc(C(=O)NC)cc1	-5.7%	?	11.3%	-14.3%	1.1%	0.2%
N#C/C(=C\c1ccc(-c2ccc(C(=O)O)cc2)o1)c1nc2ccccc2[nH]1	?	17.7%	3.98µM*	9.53µM*	2.51µM*	-1.8%
CCN(C(=O)Cc1cccs1)c1nnc(-c2cc(OC)c(OC)c(OC)c2)s1	25.1µM*	?	-2.3%	-0.1%	-0.9%	0.8%
CC(=O)N1CCc2cc(Br)cc(S(=O)(=O)NCCc3cccc(C)c3)c21	·	·	·	-2.1%	·	·

Screens deposited in PubChem BioAssay by National Center for Advancing Translational Sciences (NCATS).
